About 83,000 compounds went through this panel and 20% of them were active in at least one assay; those are over-represented in the sample as a whole.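 Single-dose data. Exposure time 48 hours. Values below 10 considered active.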 Values without a mark were called inactive. The source made the active and inactive calls.
Key:
Experiment in all cases: NCI-60 one-dose screen, 48 h (100 = growth as untreated, 0 = no growth, -100 = all killed)
Details in all cases: 10 µM unless noted
DU-145 prostate = tested on: DU-145 prostate
K-562 leukemia = tested on: K-562 leukemia
MALME-3M melanoma = tested on: MALME-3M melanoma
MDA-MB-231 breast = tested on: MDA-MB-231 breast
RXF 393 renal = tested on: RXF 393 renal
SF-268 CNS = tested on: SF-268 CNS
SF-295 CNS = tested on: SF-295 CNS
SF-539 CNS = tested on: SF-539 CNS
UACC-257 melanoma = tested on: UACC-257 melanoma
M14 melanoma = tested on: M14 melanoma

Row | Compound | growth (DU-145 prostate) | growth (K-562 leukemia) | growth (MALME-3M melanoma) | growth (MDA-MB-231 breast) | growth (RXF 393 renal) | growth (SF-268 CNS) | growth (SF-295 CNS) | growth (SF-539 CNS) | growth (UACC-257 melanoma) | growth (M14 melanoma)
1 | CN(C)CCCC1(c2ccc(F)cc2)OCc2cc(-c3cc4ccccc4s3)ccc21 (stereo not given) | 18% | -17.5% (active) | -77.4% (active) | -42.4% (active) | 34.8% | 38.3% | 70.4% | -58.8% (active) | -29.1% (active) | -68.7% (active)
2 | COc1ccc(N2CCN(C(=O)c3sc4nc(C)c(Br)c(C)c4c3N)CC2)cc1 | 104% | 97.3% | -12.3% (active) | 84.2% | 116% | 89.1% | 95.6% | 91.8% | 99.7% | 99.3%
3 | CC1=C(CCC(C)NCc2ccc(OCCCN3CCCCC3)cc2)C(C)(C)CCC1 (stereo not given) | -49.1% (active) | -46.6% (active) | -80.5% (active) | -73.4% (active) | -89.1% (active) | -76.8% (active) | -70% (active) | -85.3% (active) | -76.1% (active) | -81% (active)
4 | C#COc1cccc(Nc2ncnc3cc(NC(=O)[C@@H](C)Cl)ccc23)c1 | 13% [6.25 µM] | 7.85% [6.25 µM] (active) | 38.2% [6.25 µM] | 24.5% [6.25 µM] | 7.55% [6.25 µM] (active) | 21.6% [6.25 µM] | 7.32% [6.25 µM] (active) | -5.67% [6.25 µM] (active) | 36.9% [6.25 µM] | 10.4% [6.25 µM]
5 | CN(CCC(=O)c1ccccc1)CCC(=O)c1ccccc1 | 104% | 61.7% | 105% | 97.3% | 97.9% | 101% | 108% | 88% | 98.6% | 94.7%
6 | COc1cc2nc3sc(C(=O)Nc4ccc(C(=O)OC(C)C)cc4)c(C(=O)Nc4ccc(Cl)cc4C)n3c(=O)c2cc1OC | 13.2% | 56.4% | 43.9% | 86.9% | 83.8% | 64.5% | 42% | 104% | 118% | 77.7%
7 | O=C(/C=C/c1ccc(Oc2ccc(Br)cc2)cc1)c1ccc(Br)cc1 | 102% | 91.8% | 98% | 101% | 100% | 101% | 100% | 102% | 98.1% | 93.5%
8 | O=C(Nc1ccccc1N1CCCC1=O)c1oc2ccc(F)cc2c1-c1cnn(-c2ccccc2)c1 | 68.8% [50 µM] | 42.9% [50 µM] | 28.8% [50 µM] | 21.7% [50 µM] | 25.8% [50 µM] | 40.1% [50 µM] | 43.5% [50 µM] | 30.8% [50 µM] | 69.9% [50 µM] | 77.7% [50 µM]
9 | Cc1n[nH]c2ccc(Br)cc2c1=O | 104% | 91.4% | 97.4% | 121% | 103% | 107% | 87% | 98.1% | 108% | 103%
10 | Cc1ccc(-c2nc(N3CCNCC3)c3oc(-c4ccc(C)cc4)nc3n2)cc1 | 11.9% | -75% (active) | 93.6% | -72.1% (active) | 73.4% | 28.5% | 108% | 95.8% | 103% | -94.3% (active)
11 | O=c1cc(-c2ccccc2)[nH]c2ncc(-c3ccc(F)cc3)n12 | 94.6% | 18.5% | 77.8% | 62% | 72.3% | 80.6% | 46% | 73.8% | 83.1% | 50.4%
12 | O=C(CCSc1nnc2n(Cc3ccccc3)c(=O)c3c4c(sc3n12)CCCC4)N1CCN(c2ccccc2)CC1 | 111% | 113% | 95.4% | 109% | 108% | 93% | 96% | 100% | 101% | 96.2%
13 | Cn1cc(-c2csc(-c3c[nH]c4ccc(F)cc34)n2)c2ccnc(Cl)c21 | 51.2% | 53.3% | 121% | 60.9% | 67.8% | 92% | 85% | 68.9% | 39.3% | 57.4%
14 | COc1ccccc1C(=O)Nc1cccc(NC(=O)c2ccoc2C)c1 | 53.3% | 8.76% (active) | 60.4% | 59.4% | 50.1% | 48.2% | 29.8% | 27.2% | 33.3% | 13.1%
15 | CCOC(=O)c1c(C)nc2ccccc2c1/C=C/c1ccccc1 | 91.9% | 44.4% | 111% | 81.9% | 113% | 85.4% | 66.4% | 89% | 76.6% | 82.8%
16 | C[C@H](C(=O)N(CCc1ccc(Cl)c(Cl)c1)Cc1cncs1)[C@@H]1CC[C@H](C[C@H](C)n2cc(CN3CCC(c4ccc(Cl)cc4)CC3)nn2)O1 | 112% | -75.9% (active) | 101% | 93.5% | 103% | 102% | 99.2% | 101% | 102% | 99.1%
17 | CCCCC#Cc1c(I)n(C)c(=O)[nH]c1=O | 20.8% | -43.7% (active) | -85.4% (active) | -67.7% (active) | -81.7% (active) | 26.5% | 92.3% | 66.7% | -48.4% (active) | -7.41% (active)
18 | Cc1ccc(S(=O)(=O)OCCCOS(=O)(=O)c2ccc(C)cc2)cc1 | 95% | 65.9% | 100% | 110% | 107% | 101% | 107% | 122% | 81.1% | 98%
19 | COc1cccc(CCNc2ncnc3c2ncn3Cc2nnc3c4ccccc4c(Cl)nn23)c1 | 50.5% | 61.4% | 55.8% | 46.3% | 48.7% | 49.4% | 89.9% | 72.6% | 59.5% | 32.2%
20 | COc1ccc(C[n+]2c3ccccc3n3c4ccc(N)cc4ccc32)c(OC)c1OC | 81% | 42% | 49.6% | 75.5% | 69.7% | 35% | 65.6% | 52.2% | 3.35% (active) | 87.5%
21 | COc1ccc(/C=C/c2ccc3ccccc3n2)c(OC)c1 | 91.2% | 19.8% | 50% | 58.9% | 90.7% | 98.7% | 60.2% | 83.3% | 84.8% | 45.3%
22 | Nc1nc(NC(=O)Nc2ccc(C(=O)O)cc2)nn1-c1ccc(S(N)(=O)=O)cc1 | 97.3% | 102% | 85.7% | 75.3% | 94.1% | 95.1% | 104% | 95.9% | 89.9% | 95.4%
23 | CCOc1c(OC)cc2c(c1O)C(=O)N[C@@H]1[C@@H](O)[C@@H](O)[C@H](O)C[C@@H]21 | 109% | 91.2% | 102% | 106% | 109% | 102% | 102% | 97.7% | 100% | 105%
24 | O=C1/C(=C2\SC(=S)N(C3CC3)C2=O)SC(=S)N1C1CC1 | 105% | 103% | 99.2% | 101% | 97.3% | 95.1% | 98.6% | 103% | 94.9% | 96.3%
25 | CCOC(=O)c1cnc2c(N=Nc3ccc(OC)cc3)c(N)nn2c1N | 102% | 107% | 106% | 101% | 113% | 94.2% | 102% | 110% | 103% | 110%
26 | N#Cc1cccc(C2C3=C(COC3=O)N(CCO)c3cc4c(cc32)OCO4)c1 (stereo not given) | 37.3% | 9.87% (active) | 49.6% | 59.4% | 41.5% | 40.3% | 4.98% (active) | 8.85% (active) | 55.3% | 14.5%
